We go through seven molecules from PubChem BioAssay (NCI).

Compounds without any hit were thinned out: in the full panel of roughly 83,000, 20% have a hit.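 The endpoint reported here, percent growth, reads 100 for growth as untreated, 0 for no net growth and -100 for all cells dead.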 A number with no mark means an inactive call. Calls of active or inactive are those of the source. How the source made its calls: active means growth percent below 10; inactive means the rest.

Test systems include DU-145 prostate; K-562 leukemia; MALME-3M melanoma; MDA-MB-231 breast; RXF 393 renal; SF-268 CNS; SF-295 CNS; SF-539 CNS; UACC-257 melanoma; M14 melanoma; HCT-15 colon; HT29 colon; SNB-75 CNS; SNB-19 CNS; PC-3 prostate; SK-MEL-5 melanoma; UACC-62 melanoma; LOX IMVI melanoma; SK-MEL-28 melanoma.
Assay in all cases: NCI-60 one-dose screen, 48 h (100 = growth as untreated, 0 = no growth, -100 = all killed)
What all share (details): 10 µM unless noted

Turning to `Cn1c2c(cc(S(=O)(=O)c3ccccc3)c1=O)CCc1c-2cnn1-c1ccccc1Cl`, the growth in the assay on DU-145 prostate was 120%; with K-562 leukemia, 95.5%; in the assay on MALME-3M melanoma, 108%; in the assay with MDA-MB-231 breast, 101%; with RXF 393 renal, 111%; in the assay on SF-268 CNS, 106%. For the same molecule, the growth with SF-295 CNS was 87.9%; with SF-539 CNS, 90.2%; in the assay on UACC-257 melanoma, 89.8%; in the assay on M14 melanoma it was 110%; with HCT-15 colon, 95.9%; with HT29 colon, 104%. The growth is 92.5% in the assay with SNB-75 CNS; 96.2% in the assay with SNB-19 CNS; 93.5% in the assay with PC-3 prostate; 105% in the assay on SK-MEL-5 melanoma; 93.4% in the assay on UACC-62 melanoma; 107% in the assay with LOX IMVI melanoma. The growth in the assay on SK-MEL-28 melanoma was 104%.
With `COc1nc2c(cc1S(=O)(=O)c1ccccc1)CCc1c-2cnn1-c1ccccc1Cl`, the growth was 90.8% in the assay on DU-145 prostate; 54.3% in the assay on K-562 leukemia; 97.4% in the assay with MALME-3M melanoma; 70.2% in the assay on MDA-MB-231 breast; 52.6% in the assay on RXF 393 renal; 74.1% in the assay on SF-268 CNS. In addition, the growth in the assay on SF-295 CNS is 63%; in the assay on SF-539 CNS it was 60.5%; in the assay with UACC-257 melanoma, 72.6%; in the assay with M14 melanoma it was 68.9%; with HCT-15 colon, 51.5%; in the assay on HT29 colon, 36.9%. For the same molecule, the growth was 50.9% in the assay on SNB-75 CNS; 64.5% in the assay on SNB-19 CNS; 35.9% in the assay on PC-3 prostate; 68% in the assay on SK-MEL-5 melanoma; 60% in the assay on UACC-62 melanoma; 78% in the assay with LOX IMVI melanoma. Also, in the assay with SK-MEL-28 melanoma, the growth is 85.2%.
As for `CCCN(CCC)c1ccc(/C=C/c2ccc3cc(OCC)ccc3n2)cc1`, the growth in the assay with DU-145 prostate is 91.6%; with K-562 leukemia, 72.9%; with MALME-3M melanoma, 88%; in the assay with MDA-MB-231 breast it was 109%; with RXF 393 renal, 81.6%; with SF-268 CNS, 90.7%. Also, the growth with SF-295 CNS is 91.9%; in the assay on SF-539 CNS it was 90.7%; in the assay with UACC-257 melanoma it was 84.3%; with M14 melanoma, 86.4%; with HCT-15 colon, 78.6%; in the assay on HT29 colon, 66.7%. The growth in the assay on SNB-75 CNS is 98.6%; in the assay on SNB-19 CNS, 90%; in the assay with SK-MEL-5 melanoma it was 78.3%; with LOX IMVI melanoma, 97.6%; with SK-MEL-28 melanoma, 64.8%.
Consider `COc1ccc(NC(=O)c2ccc3c(c2)nc(-c2ccc(Cl)cc2)n3-c2cc(C(C)(C)C)[nH]n2)cc1`, for which the growth is 90.2% with DU-145 prostate; 86% in the assay on K-562 leukemia; 91.1% in the assay on MALME-3M melanoma; 95.4% in the assay on MDA-MB-231 breast; 79.1% in the assay with RXF 393 renal; 76.2% with SF-268 CNS. Moreover, the growth with SF-295 CNS was 67.8%; in the assay with SF-539 CNS, 87.6%; with UACC-257 melanoma, 96.4%; with M14 melanoma, 82.3%; in the assay on HCT-15 colon, 82.6%; in the assay on HT29 colon, 116%. The growth in the assay on SNB-75 CNS was 77.8%; with SNB-19 CNS, 82.6%; in the assay on PC-3 prostate it was 68.1%; in the assay on SK-MEL-5 melanoma, 70.7%; in the assay with SK-MEL-28 melanoma it was 95.4%.
In the case of `CCCC1=NNC(=O)C1`, the growth was 125% in the assay on DU-145 prostate; 100% in the assay with K-562 leukemia; 101% in the assay with MALME-3M melanoma; 122% in the assay with MDA-MB-231 breast; 113% in the assay on RXF 393 renal; 108% with SF-268 CNS. The growth with SF-295 CNS is 97.5%; with SF-539 CNS, 89.8%; in the assay with UACC-257 melanoma, 90.9%; with M14 melanoma it was 104%; with HCT-15 colon it was 103%; in the assay with HT29 colon, 103%. The growth with SNB-75 CNS was 93.8%; in the assay on SNB-19 CNS it was 103%; in the assay on PC-3 prostate, 91.1%; with SK-MEL-5 melanoma, 104%; in the assay with UACC-62 melanoma it was 114%; in the assay with LOX IMVI melanoma, 108%. Moreover, the growth in the assay with SK-MEL-28 melanoma is 104%.
For `Cc1ccc(-c2nnc(COc3ccc(-c4nnc(N)s4)cc3)o2)cc1`, the growth was 100% in the assay with DU-145 prostate; 91.1% in the assay with K-562 leukemia; 67.6% with MALME-3M melanoma; 87.8% in the assay with MDA-MB-231 breast; 58% with RXF 393 renal; 79.6% in the assay on SF-268 CNS. Also, the growth was 7.56% (active) with SF-295 CNS; 109% with SF-539 CNS; 112% with UACC-257 melanoma; 88.1% with M14 melanoma; 81.3% with HCT-15 colon; 81.5% with HT29 colon. Besides, the growth is 94.2% with SNB-75 CNS; 86% in the assay on SNB-19 CNS; 83.9% in the assay on PC-3 prostate; 83.2% in the assay with UACC-62 melanoma; 26% in the assay with LOX IMVI melanoma; 98.3% in the assay with SK-MEL-28 melanoma.
Regarding `O=C(c1cnn2c1NC(c1ccc(F)cc1)C2)N1CCCCC1` (stereo not drawn), the growth was 103% in the assay with DU-145 prostate; 103% in the assay on K-562 leukemia; 97.7% in the assay on MALME-3M melanoma; 106% in the assay on MDA-MB-231 breast; 111% in the assay on RXF 393 renal; 96.7% in the assay with SF-268 CNS. Also, the growth in the assay on SF-295 CNS is 103%; in the assay on SF-539 CNS, 97.8%; in the assay on UACC-257 melanoma, 96.3%; in the assay with M14 melanoma it was 101%; in the assay on HCT-15 colon, 102%; in the assay with HT29 colon, 103%. Also, the growth in the assay with SNB-75 CNS is 84.8%; in the assay with SNB-19 CNS, 100%; with PC-3 prostate, 96.9%; with SK-MEL-5 melanoma it was 97.8%; in the assay with UACC-62 melanoma, 101%; with LOX IMVI melanoma it was 103%. Also, the growth in the assay with SK-MEL-28 melanoma is 103%.
